The source of these data is the supplement of paper PMC7724964.

Sequences and labels used below:
T1: PPARG 233-505 Hormone_recep (domain begin residue: 233, domain end residue: 505), P37231
T1 chain: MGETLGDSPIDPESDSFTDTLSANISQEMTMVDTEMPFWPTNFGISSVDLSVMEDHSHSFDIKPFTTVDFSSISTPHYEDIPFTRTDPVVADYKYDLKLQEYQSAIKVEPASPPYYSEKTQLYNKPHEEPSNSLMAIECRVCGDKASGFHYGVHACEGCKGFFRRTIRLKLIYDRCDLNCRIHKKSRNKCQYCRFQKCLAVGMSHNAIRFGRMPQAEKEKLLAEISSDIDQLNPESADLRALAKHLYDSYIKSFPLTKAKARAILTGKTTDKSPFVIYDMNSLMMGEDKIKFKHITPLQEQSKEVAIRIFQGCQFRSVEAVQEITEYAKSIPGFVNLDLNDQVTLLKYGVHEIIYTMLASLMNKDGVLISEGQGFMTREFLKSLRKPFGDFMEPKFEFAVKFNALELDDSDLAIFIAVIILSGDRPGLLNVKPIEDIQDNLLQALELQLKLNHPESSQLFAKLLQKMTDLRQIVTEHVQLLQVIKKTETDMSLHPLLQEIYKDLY

T2: PUF60 460-559 RRM_3 (domain begin residue: 460, domain end residue: 559), Q9UHX1
T2 chain: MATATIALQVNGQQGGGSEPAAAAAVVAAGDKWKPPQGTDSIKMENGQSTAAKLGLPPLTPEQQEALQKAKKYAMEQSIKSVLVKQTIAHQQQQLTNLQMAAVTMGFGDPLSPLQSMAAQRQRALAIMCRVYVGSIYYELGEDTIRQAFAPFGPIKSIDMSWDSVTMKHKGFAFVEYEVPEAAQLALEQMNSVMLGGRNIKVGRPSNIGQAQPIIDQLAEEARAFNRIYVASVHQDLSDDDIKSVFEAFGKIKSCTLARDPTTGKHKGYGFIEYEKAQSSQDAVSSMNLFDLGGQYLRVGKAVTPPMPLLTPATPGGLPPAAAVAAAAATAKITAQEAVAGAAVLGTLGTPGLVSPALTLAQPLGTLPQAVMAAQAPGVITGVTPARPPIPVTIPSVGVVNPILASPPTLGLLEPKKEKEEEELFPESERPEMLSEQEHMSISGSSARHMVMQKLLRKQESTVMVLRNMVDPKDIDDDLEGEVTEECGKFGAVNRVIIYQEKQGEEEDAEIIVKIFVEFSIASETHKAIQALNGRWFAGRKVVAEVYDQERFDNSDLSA

T3: RAB5A 15-188 Ras (domain begin residue: 15, domain end residue: 188), P20339
T3 chain: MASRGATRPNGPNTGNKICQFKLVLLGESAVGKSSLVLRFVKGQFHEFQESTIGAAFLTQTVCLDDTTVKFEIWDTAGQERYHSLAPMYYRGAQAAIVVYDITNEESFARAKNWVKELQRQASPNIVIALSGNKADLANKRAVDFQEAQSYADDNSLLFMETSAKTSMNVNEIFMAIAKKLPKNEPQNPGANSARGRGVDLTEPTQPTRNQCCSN

T4: PPWD1 486-646 Pro_isomerase (domain begin residue: 486, domain end residue: 646), Q96BP3
T4 chain: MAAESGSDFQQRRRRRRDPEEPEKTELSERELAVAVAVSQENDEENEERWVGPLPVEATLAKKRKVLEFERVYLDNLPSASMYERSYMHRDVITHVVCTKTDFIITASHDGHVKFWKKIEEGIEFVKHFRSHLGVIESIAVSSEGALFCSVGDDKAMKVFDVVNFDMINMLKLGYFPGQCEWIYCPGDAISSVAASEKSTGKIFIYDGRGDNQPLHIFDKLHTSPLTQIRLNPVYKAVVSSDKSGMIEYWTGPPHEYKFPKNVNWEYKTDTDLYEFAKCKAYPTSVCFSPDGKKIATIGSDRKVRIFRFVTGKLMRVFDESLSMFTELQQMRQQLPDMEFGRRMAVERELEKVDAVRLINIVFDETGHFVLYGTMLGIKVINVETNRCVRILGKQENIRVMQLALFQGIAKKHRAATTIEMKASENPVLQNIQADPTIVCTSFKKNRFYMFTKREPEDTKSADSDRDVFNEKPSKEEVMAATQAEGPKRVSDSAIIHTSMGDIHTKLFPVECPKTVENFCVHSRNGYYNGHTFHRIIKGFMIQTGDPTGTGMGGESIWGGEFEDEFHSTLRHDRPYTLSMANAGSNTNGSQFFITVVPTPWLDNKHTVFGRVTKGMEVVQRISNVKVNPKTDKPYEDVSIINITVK

T5: RALA 11-183 Ras (domain begin residue: 11, domain end residue: 183), P11233
T5 chain: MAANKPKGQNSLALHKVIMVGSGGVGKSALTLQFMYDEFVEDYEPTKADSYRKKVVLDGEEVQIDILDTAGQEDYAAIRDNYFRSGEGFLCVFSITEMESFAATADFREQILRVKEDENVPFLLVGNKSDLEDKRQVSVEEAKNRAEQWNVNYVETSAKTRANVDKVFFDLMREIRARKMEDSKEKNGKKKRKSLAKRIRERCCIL

Chain of RANBP1 39-170 Ran_BP1 (domain begin residue: 39, domain end residue: 170), P43487 (P43487 whole entry): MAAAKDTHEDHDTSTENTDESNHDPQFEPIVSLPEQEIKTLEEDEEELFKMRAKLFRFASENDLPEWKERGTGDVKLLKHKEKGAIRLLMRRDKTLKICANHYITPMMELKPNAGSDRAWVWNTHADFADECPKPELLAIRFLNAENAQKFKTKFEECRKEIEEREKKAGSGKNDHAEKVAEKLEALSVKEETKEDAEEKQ
Chain of PPIE 138-301 Pro_isomerase (domain begin residue: 138, domain end residue: 301), Q9UNP9 (Q9UNP9 whole entry, the tested form may be a part): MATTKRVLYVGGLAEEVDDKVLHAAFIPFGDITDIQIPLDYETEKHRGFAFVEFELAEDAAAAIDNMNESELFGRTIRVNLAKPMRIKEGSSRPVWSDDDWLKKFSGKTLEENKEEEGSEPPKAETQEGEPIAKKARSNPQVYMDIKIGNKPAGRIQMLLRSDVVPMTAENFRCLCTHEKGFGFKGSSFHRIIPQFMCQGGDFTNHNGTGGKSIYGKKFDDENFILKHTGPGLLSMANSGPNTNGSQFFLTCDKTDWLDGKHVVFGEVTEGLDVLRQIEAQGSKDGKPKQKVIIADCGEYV

The first assay has as its target PPIE 138-301 Pro_isomerase (domain begin residue: 138, domain end residue: 301), Q9UNP9. Briefly: phage ELISA signal ratio (GST-PRM binding over GST background); higher = stronger binding of peptide-phage to the PRM. Summed up: (§1)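 Five rounds of selection were carried out against human peptide recognition domains fused to the C-terminus of glutathione S-transferase (GST) and expressed in 96-well plates. The M13 phage library presented randomized hexadecapeptides, cysteine-free and glycine-flanked, on the gene-8 major coat protein. For each value, the phage ELISA signal on the GST-domain fusion was divided by the signal on GST alone.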
Background: ELISA stands for enzyme-linked immunosorbent assay.
Take SDVYGPHAHPVHYQDE: the “phage ELISA signal ratio” value worked out at 8.93.

With PMTWEMWQIDSAQQTV, the “phage ELISA signal ratio” value amounted to 8.08.

As for HEMFGPQEQSQHMMEW, the “phage ELISA signal ratio” value came out at 4.73.

In the case of ENHVPWVPEARWTTPQ, the “phage ELISA signal ratio” value worked out at 7.51.

For the molecule EPTFGPQPQVFFSTNP, the “phage ELISA signal ratio” value is 17.

Turning to VYDFIGPQPQTNMASI, the “phage ELISA signal ratio” value stood at 21.8.

With ESWGPMEQHSYTEQTE, the “phage ELISA signal ratio” value amounted to 5.43.

PLMMPPEPHWVVNLGI: the “phage ELISA signal ratio” value is 10.5.

Another assay deals with T1, PPARG 233-505 Hormone_recep (domain …. Described as above. A digest of the protocol:
as §1
Turning to LHPMLTDMLAPNHMEV, the “phage ELISA signal ratio” value was found to be 18.6.

As to PSEDVSWWWQQHLMDI, the “phage ELISA signal ratio” value was 17.6.

PESWWESWMMDHEWGS: the “phage ELISA signal ratio” value amounted to 24.5.

A further assay addresses RANBP1 39-170 Ran_BP1 (domain begin residue: 39, domain end residue: 170), P43487. The description is as above. Summed up: as §1
For WLVPLPWEETWQNMSL, the “phage ELISA signal ratio” value stood at 5.79.

Consider WEHLYPWMIPLPGTGV, for which the “phage ELISA signal ratio” value was found to be 6.24.

Regarding WDMTLPVLTNHELAYL, the “phage ELISA signal ratio” value worked out at 9.02.

For GTEWWQQMALPPDVVV, the “phage ELISA signal ratio” value was 7.62.

Take WDVALPQEIVWELADK: the “phage ELISA signal ratio” value stood at 7.66.

Regarding WRMELPVQNHMEVMDL, the “phage ELISA signal ratio” value came out at 6.12.

With VSDMRGVPDSFMDVWD, the “phage ELISA signal ratio” value was found to be 5.06.

For the molecule YGMRLPEASQMETWFL, the “phage ELISA signal ratio” value was found to be 6.18.

With WELALPAEHHEHYWSN, the “phage ELISA signal ratio” value was 4.36.

The target of another assay is T2, PUF60 460-559 RRM_3 (domain begin …. Described as above. A digest of the protocol: as §1
Turning to TQGKWDMQPTDMHYLS, the “phage ELISA signal ratio” value worked out at 13.2.

With MNWGEMWDVRDDQVMV, the “phage ELISA signal ratio” value was determined as 7.64.

For the molecule WSSKWDVIDKDYGIMH, the “phage ELISA signal ratio” value came to 7.28.

In the case of SRWDQQPGQWIKLSEN, the “phage ELISA signal ratio” value was 12.

Turning to NKWDMEHWDTEYRSPV, the “phage ELISA signal ratio” value was 4.03.

For a further assay, the target named is T3, RAB5A 15-188 Ras (domain begin residue: …. Described as above. Summed up:
as §1
WDLAEWEMIWQDYMNH: the “phage ELISA signal ratio” value was found to be 5.62.

The next assay concerns the target T4, PPWD1 486-646 Pro_isomerase (domain …. The assay is described as above. A digest of the protocol:
as §1
Take AVSWGPQWHDFQWALM: the “phage ELISA signal ratio” value is 8.34.

The next assay has as its target T5, RALA 11-183 Ras (domain begin residue: …. The description is as above. A digest of the protocol: as §1
For the molecule LYQEVFEYQGWLCMDL, the “phage ELISA signal ratio” value was 32.5.

Consider LTHEQMLWQLMDALSE, for which the “phage ELISA signal ratio” value was found to be 19.4.
